Some test systems named below: K-562 leukemia; MALME-3M melanoma; MDA-MB-231 breast; RXF 393 renal; SF-268 CNS; SF-295 CNS; SF-539 CNS; UACC-257 melanoma; M14 melanoma; HCT-15 colon; HT29 colon; SNB-75 CNS; SNB-19 CNS; U251 CNS; PC-3 prostate; UACC-62 melanoma; SK-MEL-28 melanoma; SK-MEL-2 melanoma; LOX IMVI melanoma; SK-MEL-5 melanoma.
Holding throughout (experiment): NCI-60 one-dose screen, 48 h (100 = growth as untreated, 0 = no growth, -100 = all killed)
Common to all, as to conditions: 10 µM unless noted

The panel holds about 83,000 compounds, 20% with a hit somewhere; the sample as a whole holds those more often.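 Growth was measured after 48 h exposure to one concentration of compound in 96-well plates. Values under 10 count as active.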 A number with no mark means an inactive call. Calls of active or inactive are those of the source.

Take `N#Cc1c(-c2ccc(Cl)cc2)nc2c(-c3ccccc3)c(Nc3ccccc3)nn2c1N`: the growth was 67.3% in the assay on K-562 leukemia; 79.9% with MALME-3M melanoma; 26% in the assay with MDA-MB-231 breast; 78.8% in the assay with RXF 393 renal; 82.4% in the assay on SF-268 CNS; 46% with SF-295 CNS. Besides, the growth with SF-539 CNS is 80.6%; in the assay on UACC-257 melanoma, 105%; in the assay on M14 melanoma, 70.1%; in the assay on HCT-15 colon it was 67.2%; with HT29 colon, 62.9%; in the assay on SNB-75 CNS, 4.2% (active). Moreover, the growth in the assay with SNB-19 CNS was 72.8%; with U251 CNS, 19.8%; in the assay on PC-3 prostate, 62.2%; with UACC-62 melanoma, 62.8%; in the assay with SK-MEL-28 melanoma, 82.5%; in the assay on SK-MEL-2 melanoma, 96%.
Turning to `C[C@@H]1CN(c2ccc3ncc(C#Cc4cncc(C(=O)Nc5ccc(CN6CCN(C)CC6)c(C(F)(F)F)c5)c4)n3n2)C[C@H](C)O1`, the growth is -11.8% (active) with K-562 leukemia; -68.9% (active) with MALME-3M melanoma; -24.9% (active) with MDA-MB-231 breast; -92.1% (active) with RXF 393 renal; -60.3% (active) with SF-268 CNS; 0.595% (active) in the assay on SF-295 CNS. For the same molecule, the growth with SF-539 CNS is -96.1% (active); in the assay on UACC-257 melanoma it was -19.1% (active); in the assay on M14 melanoma, -76.3% (active); in the assay on HCT-15 colon it was -17.2% (active); in the assay with HT29 colon, -65.8% (active); in the assay with SNB-75 CNS, -79.3% (active). Further, the growth in the assay on SNB-19 CNS is -4.76% (active); with U251 CNS, -97.9% (active); in the assay on PC-3 prostate, 0.777% (active); in the assay with UACC-62 melanoma, -65.9% (active); in the assay with LOX IMVI melanoma, -87.7% (active); with SK-MEL-28 melanoma it was -89.5% (active). In the assay with SK-MEL-2 melanoma, the growth is -89.7% (active).
As to `O=C1/C(=C/C2=Cc3ccccc3OC2)SC(=S)N1c1ccc(F)cc1`, the growth is 91% with K-562 leukemia; 101% with MALME-3M melanoma; 99% in the assay with MDA-MB-231 breast; 106% with RXF 393 renal; 111% with SF-268 CNS; 102% in the assay with SF-295 CNS. Besides, the growth with SF-539 CNS was 98.5%; in the assay on UACC-257 melanoma, 108%; in the assay on M14 melanoma it was 103%; in the assay with HCT-15 colon, 105%; in the assay on HT29 colon it was 118%; with SNB-75 CNS, 100%. Also, the growth in the assay with SNB-19 CNS was 93.2%; with U251 CNS, 94.9%; with PC-3 prostate it was 115%; in the assay on UACC-62 melanoma it was 97.4%; in the assay with LOX IMVI melanoma it was 92.5%; in the assay on SK-MEL-28 melanoma, 97.9%. Further, the growth with SK-MEL-2 melanoma was 120%.
For the molecule `COc1ccccc1C(=O)CSc1nc(Nc2ccc(S(N)(=O)=O)cc2)c2ccccc2n1`, the growth in the assay on K-562 leukemia was 85.7%; in the assay on MALME-3M melanoma, 90.2%; in the assay on MDA-MB-231 breast, 77.3%; in the assay with RXF 393 renal, 97.1%; in the assay with SF-268 CNS, 89.9%; in the assay on SF-295 CNS it was 97.6%. The growth with SF-539 CNS is 81.2%; in the assay with UACC-257 melanoma it was 111%; in the assay on M14 melanoma, 94.1%; with HCT-15 colon it was 92.4%; in the assay on HT29 colon, 102%; with SNB-75 CNS it was 106%. Also, the growth with SNB-19 CNS was 85.7%; in the assay with U251 CNS, 93%; with PC-3 prostate, 92.6%; in the assay with UACC-62 melanoma, 88.6%; with LOX IMVI melanoma, 16.1%; with SK-MEL-28 melanoma, 96.8%. Besides, the growth with SK-MEL-2 melanoma was 98.1%.
In the case of `COc1ccc(/C=N/NC(=O)c2[nH]c3ccc(Br)cc3c2-c2ccccc2)s1`, the growth is 10.8% in the assay on K-562 leukemia; 55.5% with MALME-3M melanoma; 3.89% (active) with MDA-MB-231 breast; 80.9% in the assay with RXF 393 renal; 39.7% in the assay on SF-268 CNS; 15.6% in the assay on SF-295 CNS. Also, the growth with SF-539 CNS was 1.16% (active); in the assay on UACC-257 melanoma, 47%; in the assay on M14 melanoma, 6.17% (active); in the assay with HCT-15 colon it was 12%; in the assay on HT29 colon it was 0.251% (active); in the assay on SNB-75 CNS, 26.4%. Moreover, the growth is 30.6% in the assay on SNB-19 CNS; 30.2% in the assay with U251 CNS; 30.9% with PC-3 prostate; -24.4% (active) in the assay with SK-MEL-5 melanoma; 42.4% in the assay on UACC-62 melanoma; 43.9% in the assay on SK-MEL-2 melanoma.
In the case of `Clc1ccc2oc3c(NCCCn4ccnc4)c4ccccc4nc3c2c1`, the growth with K-562 leukemia is 4.86% (active); with MALME-3M melanoma, 57.1%; in the assay with MDA-MB-231 breast, 27.1%; with RXF 393 renal it was 23.9%; in the assay on SF-268 CNS, 38.3%; with SF-295 CNS it was 30.2%. Further, the growth in the assay on SF-539 CNS is 24.3%; with UACC-257 melanoma, 78.3%; in the assay with M14 melanoma, 49.7%; in the assay on HCT-15 colon, 13%; in the assay with HT29 colon, -35.2% (active); in the assay on SNB-75 CNS, 42.1%. Moreover, the growth is 51% in the assay on SNB-19 CNS; 11.6% with U251 CNS; 55.4% with PC-3 prostate; 45.2% with UACC-62 melanoma; -72.1% (active) with LOX IMVI melanoma; 59% with SK-MEL-28 melanoma. For the same molecule, the growth in the assay with SK-MEL-2 melanoma was 110%.
As to `COc1ccc(NC2=CC(=O)C(C)=C(C)C2=O)cc1`, the growth is 66.6% in the assay on K-562 leukemia; 89.9% in the assay on MALME-3M melanoma; 83.8% with MDA-MB-231 breast; 102% in the assay with RXF 393 renal; 101% with SF-268 CNS; 105% in the assay on SF-295 CNS. In addition, the growth in the assay with SF-539 CNS was 105%; in the assay with UACC-257 melanoma, 45.4%; in the assay on M14 melanoma, 95.6%; with HCT-15 colon, 89%; in the assay with HT29 colon, 109%; with SNB-75 CNS it was 123%. The growth in the assay on SNB-19 CNS is 99.2%; with U251 CNS it was 92%; in the assay with PC-3 prostate it was 71.5%; in the assay with UACC-62 melanoma it was 95.4%; in the assay on SK-MEL-28 melanoma, 99.4%; with SK-MEL-2 melanoma, 81.8%.
With `Cn1cc(-c2cc(N)n3nc(-c4cn(C)c5ccc(Cl)cc45)cc3n2)c2cc(Cl)ccc21`, the growth in the assay with K-562 leukemia is 26.5%; with MALME-3M melanoma, 100%; with MDA-MB-231 breast it was 71.1%; in the assay with RXF 393 renal, 121%; with SF-268 CNS, 78.8%; with SF-295 CNS, 95.4%. Further, the growth in the assay with SF-539 CNS was 94.2%; in the assay on UACC-257 melanoma, 108%; with M14 melanoma, 53.4%; in the assay with HCT-15 colon, 32.8%; in the assay with HT29 colon, -16.5% (active); in the assay with SNB-75 CNS it was 83.2%. The growth in the assay on SNB-19 CNS was 99.4%; with U251 CNS, -4.82% (active); in the assay with PC-3 prostate, 87.3%; in the assay with UACC-62 melanoma, 93.9%; in the assay on LOX IMVI melanoma it was 11.3%; in the assay on SK-MEL-28 melanoma it was 76.7%. The growth in the assay with SK-MEL-2 melanoma was 121%.

Source of the values: PubChem BioAssay (NCI).
